Records with an inconclusive call do not appear. Unmarked numbers belong to inactive results. The call rests on the fitted dose curve; in most records, active means well fitted inhibition curve with a large enough effect in the polarisation, with a control signal flat (not every such curve was filed as active); inconclusive means small, poorly fitted or top-dose-only effect, or effect the other way, or a change in a side signal; inactive means no such curve, though single readings can be large or run the other way; the % refers to the polarisation.
On the % scale 0 is the no-effect control and ±100 the full control effect.

Menin (Homo sapiens), sequence (O00255 whole entry, looked up): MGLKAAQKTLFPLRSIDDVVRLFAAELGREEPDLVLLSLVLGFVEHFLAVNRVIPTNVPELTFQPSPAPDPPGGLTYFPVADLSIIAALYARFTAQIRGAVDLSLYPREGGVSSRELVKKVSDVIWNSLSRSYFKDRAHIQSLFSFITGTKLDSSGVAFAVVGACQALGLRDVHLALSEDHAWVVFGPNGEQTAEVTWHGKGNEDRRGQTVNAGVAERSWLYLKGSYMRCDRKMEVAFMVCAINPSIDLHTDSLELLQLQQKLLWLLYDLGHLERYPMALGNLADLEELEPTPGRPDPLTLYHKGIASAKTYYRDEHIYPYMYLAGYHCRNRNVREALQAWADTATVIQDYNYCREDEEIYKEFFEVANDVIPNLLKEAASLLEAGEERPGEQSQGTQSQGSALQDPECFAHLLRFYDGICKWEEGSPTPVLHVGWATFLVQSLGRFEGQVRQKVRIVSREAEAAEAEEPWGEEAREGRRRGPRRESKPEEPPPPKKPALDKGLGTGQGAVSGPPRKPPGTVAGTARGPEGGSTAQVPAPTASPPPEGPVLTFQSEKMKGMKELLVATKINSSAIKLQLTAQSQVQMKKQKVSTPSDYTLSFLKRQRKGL

This test addresses Menin (Homo sapiens) (UniProt O00255). The test can be described thus: Confirmation of Inhibitors Targeting the Menin-MLL Interaction in MLL Related Leukemias: Competition With Fluorescein Labeled MLL-derived Peptide. The conditions noted are these: Fluorescence polarization, fluorescein-MLL peptide displacement from menin; series mostly up to 100 µM; activity change, negative = inhibition: at the top concentration. In general terms: Fluorescence polarisation rises when a labelled molecule tumbles more slowly, as on binding a larger partner.
As to `CCCN1CCN(CC(O)COC(c2ccc(OC)cc2)c2ccc(OC)cc2)CC1` (centres undefined), the “activity change, negative = inhibition” value is 1.78%.

In the case of `O=C(N/N=C/c1cn(-c2cccs2)nc1-c1ccccc1)c1ccccc1O`, the “activity change, negative = inhibition” value is 2.11% [at 288 µM].

Consider `COc1cccc(NC(=O)N2CCCc3ccccc32)c1`, for which the “activity change, negative = inhibition” value was -1.89%.

On to `c1ccc(-c2ccc(-c3csnn3)cc2)cc1`, for which the “activity change, negative = inhibition” value was 2.75%.

Turning to `COc1ccc(C2=C(CN(C)C)C(c3ccccc3)c3ccccc3O2)cc1` (centres undefined), the “activity change, negative = inhibition” value was -10.7%.

With `Cc1cccc(Nc2nnc(SCC(=O)NC(=O)Nc3ccc4c(c3)OCCO4)s2)c1`, the “activity change, negative = inhibition” value is -16%.

`O=C(Nc1nccs1)C(Br)C(Br)c1ccccc1` (centres undefined): the “activity change, negative = inhibition” value is 0.0812% [at 288 µM].

As for `Cc1ccc(C(C[N+](=O)[O-])c2c(C)[nH]n(-c3ccccc3)c2=O)cc1` (centres undefined), the “activity change, negative = inhibition” value was -2.87%.

On to `CN(C)CCc1c[nH]c2ccc(CC3COC(=O)N3)cc12` (centres undefined), for which the “activity change, negative = inhibition” value was 0% [at 288 µM].

For `O=C1C(Cl)=C(NC(=O)c2ccccc2)C(=O)C(Cl)=C1NC(=O)c1ccccc1`, the “activity change, negative = inhibition” value was 5.77% [at 288 µM].

Turning to `C[N+]1(CCNC(=O)/C=N/O)CCCCC1`, the “activity change, negative = inhibition” value is -18.6%.

On to `Cc1nn(-c2ccccc2)c2nc(N)c(C(N)=O)cc12`, for which the “activity change, negative = inhibition” value is -7.72%.

Turning to `O=[N+]([O-])CC(c1ccccc1)P(=O)(c1ccccc1)c1ccccc1` (centres undefined), the “activity change, negative = inhibition” value was -4.21%.

For the compound `COc1ccc(-c2cc(-c3ccc(C)cc3)n[nH]2)c(O)c1`, the “activity change, negative = inhibition” value was 2.76% [at 288 µM].

For `CC(c1cc2ccccc2s1)N(O)C(N)=O` (centres undefined), the “activity change, negative = inhibition” value was 3.82% [at 288 µM].

`CC(=O)N1CCCc2cc(S(=O)(=O)N3CCCC(C(=O)N4CCN(c5ccccc5)CC4)C3)ccc21` (centres undefined): the “activity change, negative = inhibition” value was 1.86%.

Turning to `C=C(C)CNC(=S)Nc1cccc2cnccc12`, the “activity change, negative = inhibition” value was -5.17%.

Regarding `COc1cc(OC)cc(C(=O)N/N=C/c2ccc(OC)c(COc3ccc4ccccc4c3)c2)c1`, the “activity change, negative = inhibition” value is -9.2%.

Take `c1ccc2c(c1)nc(N1CCOCC1)c1c3ccccc3[nH]c21`: the “activity change, negative = inhibition” value is -2.11% [at 288 µM].

Consider `Cc1c(CCOC(=O)CC23CC4CC(CC(C)(C4)C2)C3)sc[n+]1Cc1ccc([N+](=O)[O-])cc1`, for which the “activity change, negative = inhibition” value was -16.9% [at 288 µM].

With `COc1cc(OC)c2ccc(=O)oc2c1C(CCN1CCOCC1)c1ccc(N(C)C)cc1` (centres undefined), the “activity change, negative = inhibition” value was 3.48%.

Regarding `CN(CCOc1ccc(Cl)cc1)CC(O)c1ccccc1` (centres undefined), the “activity change, negative = inhibition” value was -7.96% [at 288 µM].

As to `COc1ccccc1CNCC(=O)Nc1ccc(C#N)cc1`, the “activity change, negative = inhibition” value was -3.17% [at 288 µM].

Consider `CCCC(=O)Nc1cccc(NC(=O)c2ccc([N+](=O)[O-])cc2Cl)c1`, for which the “activity change, negative = inhibition” value is 0.163% [at 288 µM].

Turning to `O=S(=O)(c1ccc(-c2csc(Nc3ccc(Br)cc3)n2)cc1)N1CCCC1`, the “activity change, negative = inhibition” value is 1.46% [at 288 µM].

In the case of `CC(=O)c1ccc2c(c1)N(CCCN1CCC(CCO)CC1)c1ccccc1S2`, the “activity change, negative = inhibition” value is -8.17% [at 50.1 µM].

For the compound `COc1ccccc1/C=C/C(=O)NC(=S)Nc1ccc(S(=O)(=O)N(C)c2ccccc2)cc1`, the “activity change, negative = inhibition” value is -15.9%.

As to `CCOC(=O)N1CCN(CCC(=O)c2ccc(Br)cc2)CC1`, the “activity change, negative = inhibition” value is -16.1%.

Consider `CCc1ccc2c(c1)C(NC(C)=O)C(=O)N2CCN1CCOCC1` (centres undefined), for which the “activity change, negative = inhibition” value is -28.6%.

On to `COc1ccc(CCNCc2cc(C)n(-c3ccc(OC)cc3)c2C)cc1`, for which the “activity change, negative = inhibition” value is -0.328%.

With `O=C(c1cc2c(=O)n3ccccc3nc2s1)N1CCOCC1`, the “activity change, negative = inhibition” value is -2.44% [at 288 µM].

For `O=C(NC1CCN(c2ncccn2)CC1)c1c(F)cccc1F`, the “activity change, negative = inhibition” value was -2.68% [at 288 µM].

Take `COc1cc(NC(=O)c2cccnc2)c(OC)cc1NC(=O)c1ccc(Br)cc1`: the “activity change, negative = inhibition” value is 2.22%.

In the case of `NC(=O)c1ccc(NC(=O)c2cncn2-c2ccccc2)cc1`, the “activity change, negative = inhibition” value is 1.21%.

Values taken from PubChem BioAssay AID2783 (National Center for Advancing Translational Sciences (NCATS), 2010).
